Source: PubChem BioAssay
The sample as a whole holds a higher share of hits than the screen did.
Pf Dd2 growth = Plasmodium falciparum Dd2 growth inhibition; P. falciparum Dd2 growth, SYBR Green, 72 h; Potency, µM (doses to about 28.9 µM), without a hit: at the top dose activity, negative = inhibition, most hits filed as inhibitors; 120,000 compounds, 4.3% hits; active = well fitted inhibition curve with a large enough effect;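 note: plate controls were DMSO vehicle for no effect and reference drug for full effect; nearly all actives have a fitted effect of over 65% in size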
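Infected erythrocytes (Dd2, 0.3% parasitemia, 2.5% hematocrit final) are added to compound in RPMI-1640/Albumax II medium, grown 72 h at 37C in low oxygen, then lysed with saponin/Triton-X containing SYBR Green and read by fluorescence.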
* hit, by the source's call; i = inactive; [ ] = another dose, or the depositor's remark. Potency is the fitted concentration of half-maximal effect.

SMILES	Pf Dd2 growth
COc1ccc(N2CC(NC(=O)c3ccc(S(=O)(=O)N4CCCCC4)cc3)CC2=O)cc1OC (centres undefined)	i
CC(=O)Nc1cccc(-c2cnc3n[nH]c(-c4sccc4C)c3n2)c1	i
COc1ccc(C(=O)NC2CCN(c3cc(C(F)(F)F)nc(C)n3)CC2)cc1	14µM*
Cn1ccnc1CN1CCN(Cc2cc3n(n2)CCNC3)CC1	-13%
CCCNc1ncc(CN2CCCC(c3ccc(C(=O)O)cc3)C2)cn1 (centres undefined)	-4%
CCN1C(C(=O)c2ccccc2)=C(NC(=O)c2ccc(Cl)cc2)c2ccccc2S1(=O)=O	13µM*
Cc1ccc(NC(=O)Cn2c(=O)n(Cc3ccc(C(=O)NCc4ccc5c(c4)OCO5)cc3)c(=O)c3ccccc32)cc1	8.9µM*
CN1CC(=O)N(C2CCCNC2)Cc2c1ncnc2N1CCCN(Cc2ccccc2)CC1 (centres undefined)	-7%
CCNc1cc(N2CCN(C3CCCCC3)CC2)c2noc3c2c1C(=O)c1ccccc1-3	5µM*
CN1CCCC2(CCN(C(=O)CCc3ccc(Cl)cc3)C2)C1=O (centres undefined)	-4%
C=CCNC(=O)N[C@H]1CCN(C(=O)CSC)[C@@H]1C(=O)N[C@H](Cc1c[nH]c2ccccc12)C(N)=O	34%
Cc1ccc(C(=O)CSc2nc3cc(C(=O)NC4CCCC4)ccc3c(=O)n2CC2CCCO2)c(C)c1 (centres undefined)	-3%
COCCOC1CCN(C(=O)Nc2ccccc2F)CC1	7%
Cc1ccc(Cn2c(CN3CCC(C(=O)NCc4ccccc4C)CC3)cc3ccccc32)cc1	-10%
COCCN1C(=O)[C@@H]2C[C@@H](CN2C(C)C)Oc2ccccc21	-34%[44.1 µM]
Cc1ccccc1NC(=O)c1c(C)oc2ccc(O)c(CN3CCCCCC3)c12	2.5µM*
CCCc1noc(-c2cccn3c(CNC(=O)c4cccc(F)c4)nnc23)n1	-8%
Cc1ccc2c(CNC3CCCC3)c(C(=O)O)n(Cc3ccc(F)cc3)c2c1	-3%
O=C1N(Cc2ccccc2)c2ccccc2C12CCN(Cc1cncs1)C2 (centres undefined)	-11%
O=C(NC1CCCCC1)O[C@@H]1CO[C@H]2[C@@H]1OC[C@@H]2n1nnnc1SCc1ccco1	i
O=C(c1ccc(Cl)cc1)c1cn(Cc2ccccc2)c2cc3c(cc2c1=O)OCCO3	11µM*
Cn1ncc(N2CCC(NC(=O)CCC3CCCC3)CC2)cc1=O	-13%
O=C(CSc1nc2c(oc3ccccc32)c(=O)n1Cc1ccco1)Nc1ccccc1	i
CCNC(=O)N1C[C@@H](F)[C@@H](OCc2nc3ccc(C)cc3[nH]2)C1	35%[44.1 µM]
COc1ccc(NC(=O)C(c2ccc(C)cc2)N(C)C(=O)/C=C\c2ccc3c(c2)OCO3)cc1 (centres undefined)	-25%
SMILES	Pf Dd2 growth
O=C(c1ccccc1)N1CCn2ncc(C(=O)N3CCOCC3)c2C1	-11%
Cc1cc2nn(-c3ccc(F)cc3)nc2cc1NC(=O)c1cc(Cl)ccc1Cl	28%
COc1cc(NC(=O)N[C@H]2CO[C@H]3[C@@H]2OC[C@@H]3Nc2nccc(C(C)(C)C)n2)cc(OC)c1	i
COc1cc2c(=O)c(C(=O)c3ccc(C)c(C)c3)cn(Cc3ccc(F)cc3)c2cc1OC	4.5µM*
COc1cccc(CC(=O)N2CC(c3nnc(-c4ccncc4)o3)C3(CCOCC3)C2)c1 (centres undefined)	i
Cc1n[nH]c(C)c1C(N)C(=O)N1CCC(c2nnc3n2CCCCC3)CC1 (centres undefined)	1%
CN(C)CCNC(=O)C1CCN(Cc2cc3ccccc3n2Cc2ccccc2)CC1	6.3µM*
CC(C)CCN1CCC2(CC1)C(=NC1CCCC1)NC(=O)N2c1cc(F)cc(F)c1	-28%
O=C1c2cc(N3CCOCC3)nc(-c3cccc(O)c3)c2CN1CC(F)(F)F	2.8µM*
CCOc1ccc(CNC(=O)c2ccc3c(c2)N(CC)CCS3)cc1	36%
COc1ccc(C(=O)NC2CCN(c3cc(-c4ccc(OC)cc4)[nH]n3)C2)cc1 (centres undefined)	-10%
CCCNC(=O)c1cc2sc(C)c(CN3CCCCC3)c2[nH]1	-24%
Cc1ccc(C)c(NC(=O)C2CCN(C(=O)c3ncn4c3COC(c3ccc(F)cc3)C4)CC2)c1 (centres undefined)	-26%
COc1cccc(NC(=O)Nc2ccc3nc(N4CCN(C)CC4)cc(C)c3c2)c1	2.5µM*
CC(C)CN1CCN(C(=O)CCC[C@@H]2[C@H]3CCCN4CCC[C@@H](CN2C(=O)c2ccccc2)[C@@H]34)CC1	i
COc1ncccc1-c1nccc2c(=O)cc(-c3ccncc3)oc12	-6%[44.1 µM]
O=C(C1CCOCC1)N1CCCC(CCc2ccccc2C(F)(F)F)C1 (centres undefined)	-10%
COc1ccc(-c2nc(C(C)C)nc3c2CCN(C(=O)c2ccc(F)cc2)CC3)cc1	11µM*
COc1ccc(N2CCN(C(CNC(=O)CC(C)C)c3ccc4c(c3)OCO4)CC2)cc1 (centres undefined)	5.6µM*
OC1(c2csc(CN3CCN(c4ccccn4)CC3)n2)CCNCC1	2%[44.1 µM]
O=C(CCC[C@@H]1[C@H]2CCCN3CCC[C@@H](CN1Cc1cccnc1)[C@@H]23)NCCN1CCOCC1	-9%
COc1ccccc1Nc1ccnc(N2CC3CCC(C2)N3CC(F)(F)F)n1	-26%
C=CCNC(=O)N[C@H]1C[C@@H](C(=O)N[C@@H](CCS(C)(=O)=O)C(N)=O)N(C(=O)CSC)C1	4%
O=C(N[C@H]1C[C@H]2C(=O)NC[C@@H](CCC(=O)N3CCCCC3)N2C1)c1ccc(F)c(Cl)c1	-5%
COc1ccc(-c2cc(N3CCCC(NC(=O)c4cc(C)ccc4C)C3)n[nH]2)cc1 (centres undefined)	-7%
SMILES	Pf Dd2 growth
O=C(Cn1cccc1-c1nc(-c2ccc(F)cc2)no1)N1CCN(c2ccccc2F)CC1	i
COc1ccc(NC(=O)c2cc3n(n2)CC(c2ccc(Cl)cc2)OC3)cc1OC (centres undefined)	-17%
CC(C)CN1CCN(C(=O)c2ccc3c(c2)C(O)CCCCCN3C)CC1 (centres undefined)	i
COc1ccc(-c2cnnn2-c2ccc(NC(=O)c3ccccc3OC)cc2)cc1	28%
CCc1ccc(NC(=O)Cn2ccn3nc4c(c3c2=O)CC(C)CC4)cc1 (centres undefined)	i
CCc1ccccc1N(CC)C(=O)C1CCN(c2ncnc3c2nc2n3CCCCC2)CC1	11µM*
CSCCC(NS(=O)(=O)c1ccc2c(c1)oc(=O)n2C)C(=O)N1CCN(c2cc(C)ccc2C)CC1 (centres undefined)	-21%
Cc1nc2ccc(S(=O)(=O)NCC(=O)Nc3ccc(C)c(Cl)c3)cc2s1	i
COc1ccc(C(=O)NCCn2cccc2-c2nc(-c3ccccc3)no2)cc1	i
Cc1nnnn1CCC(=O)NCC1CCN(c2cnn(C)c(=O)c2)C1 (centres undefined)	22%
CCCNC(=O)N[C@H]1C[C@@](O)(C(=O)N[C@H](C)C(N)=O)C[C@@H](O)[C@@H]1O	53%[44.1 µM]
O=C1[C@H]2CCCN2C(=O)C2C[C@@H](NS(=O)(=O)c3cccs3)CCN12 (some centres undefined)	1%[44.1 µM]
COc1cc(NC(=O)Cn2cc(S(=O)(=O)c3ccccc3)c(=O)c3ccccc32)cc(OC)c1	i
c1cc(-c2noc([C@@H]3CCCN3Cc3ncc[nH]3)n2)cc(N2CCOCC2)n1	13%[44.1 µM]
COc1ccc(C(=O)N2CCCC(n3cc(-c4nc(C5CC5)no4)nn3)C2)cc1F (centres undefined)	i
COc1cccc([S+](=O)([O-])N2CCn3c(nn(-c4ccc(F)cc4F)c3=O)C2)c1	-12%
O=C(NC1CC(c2nnc(CO)n2C2CC2)C1)c1scc2c1OCCO2 (centres undefined)	-24%
COc1ccc(-c2onc(C)c2C(=O)NCCCCc2ccccc2)cc1	-13%
Cc1ccc(C)c(CN2C(=O)c3ccccc3S(=O)(=O)c3ccc(C(=O)NCCCN4CCCC(C)C4)cc32)c1 (centres undefined)	4µM*
